Measured values from the supplement of paper PMC10127200.

system: OVCAR4; assay: Euclidean distance of Cell Painting phenotypic profile (signed KS, 77 features) to DMSO centroid (dimensionless distance); 5 or 10 uM (library dependent); higher = stronger phenotypic change vs DMSO (phenoactivity); conditions: 48 h
In short: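 Five cancer lines, together with a healthy fibroblast line, received library compounds for 48 h at a library-dependent 10 or 5 uM and 0.1% DMSO final. Harmony then derived 77 features from confocal 20X images (9 fields/well) of the stained cells, scoring each as a signed Kolmogorov-Smirnov statistic against same-plate vehicle wells. After plate-position correction, correlation weighting and replicate averaging at the top dose, phenoactivity was taken as each profile's Euclidean distance to the median vehicle profile.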

| SMILES | Euclidean distance |
| --- | --- |
| CC(C)CC(N)=O [Isovaleramide] | 1.81 |
| CC(C(=O)O)c1ccc2c(c1)CC(=O)c1ccccc1S2 (configuration not stated) [Zaltoprofen] | 1.24 |
| O=C1CN(/N=C/c2ccc(-c3ccc([N+](=O)[O-])cc3)o2)C(=O)N1 [Dantrolene sodium hemiheptahydrate] | 1.31 |
| Cc1cnc(Nc2ccc(N3CCN(C)CC3)cc2)nc1Nc1cccc(S(=O)(=O)NC(C)(C)C)c1 | 3.26 |
| Clc1ccc(COC(Cn2ccnc2)c2ccc(Cl)cc2Cl)cc1 (configuration not stated) [Econazole] | 0.709 |
| CC(C)NC(=N)NC(=N)Nc1ccc(Cl)cc1 [Proguanil] | 1.25 |
| NC(=O)N[C@@H](CCC(=O)O)C(=O)O [Carglumic Acid] | 0.68 |
